Test results taken from PubChem BioAssay (NCI).
This is part of a sample that, as a whole, favours compounds with a hit. Of some 83,000 tested, about 20% had one in any assay.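 How to read the values: 0–100, growth inhibition (40 = 60% inhibited); 0, no net growth; -100 to 0, cell death (-40 = 40% of starting cells died; -100 = all dead).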 Unmarked numbers belong to inactive results. Calls of active or inactive are those of the source. Rule for the calls: active = growth percent below 10; inactive = the rest.

Tests used:
Assay in all cases: NCI-60 one-dose screen, 48 h (100 = growth as untreated, 0 = no growth, -100 = all killed)
Settings in all cases: 10 µM unless noted
[1] = system: SR leukemia
[2] = system: RPMI-8226 leukemia
[3] = system: OVCAR-8 ovarian
[4] = system: OVCAR-5 ovarian
[5] = system: OVCAR-4 ovarian
[6] = system: SK-OV-3 ovarian
[7] = system: IGROV1 ovarian
[8] = system: OVCAR-3 ovarian
[9] = system: HS 578T breast
[10] = system: NCI/ADR-RES ovarian
[11] = system: T-47D breast
[12] = system: BT-549 breast
[13] = system: MDA-MB-435 melanoma
[14] = system: SW-620 colon
[15] = system: MCF7 breast
[16] = system: HCT-116 colon
[17] = system: HCC-2998 colon
[18] = system: KM12 colon

| SMILES | growth [1] | growth [2] | growth [3] | growth [4] | growth [5] | growth [6] | growth [7] | growth [8] | growth [9] | growth [10] | growth [11] | growth [12] | growth [13] | growth [14] | growth [15] | growth [16] | growth [17] | growth [18] |
| --- | --- | --- | --- | --- | --- | --- | --- | --- | --- | --- | --- | --- | --- | --- | --- | --- | --- | --- |
| O=c1oc2ccccc2cc1-c1nn(-c2ccccc2)cc1/C=N/Nc1nc(-c2ccccc2)c(N=Nc2ccccc2)s1 | 21.9% | 63.1% | 77.9% | 102% | 84.7% | 82.8% | 81.7% | 57.1% | 87.5% | 63.7% | 57.4% | 61.8% | -27.8% (active) | 43.4% | 44.3% | 56.9% | 85.6% | 44.7% |
| Cn1cc(-c2nc(-c3c[nH]c4ccncc34)cs2)c2cc(F)ccc21 | -36.8% (active) | -36.5% (active) | -60.1% (active) | -91.1% (active) | -54.4% (active) | 62.1% | -87.2% (active) | -94.7% (active) | -44.9% (active) | -73.7% (active) | -52.2% (active) | 69.6% | -91% (active) | -65.7% (active) | -71.5% (active) | -95.4% (active) | -80.6% (active) | -95.1% (active) |
| Cc1oc2ccc(O)c(CN3CCCCCC3)c2c1C(=O)Nc1ccc(C(F)(F)F)cc1 | -8.44% (active) | 75.1% | 66.3% | 85.8% | 58.6% | 76.3% | 54.3% | 62% | 65.5% | 53.6% | 74% | 78.5% | 58.2% | 67.4% | 48.1% | 32.7% | 11.2% | 65.5% |
| Cc1c(Cl)cccc1NC(=O)c1sc2nc3c(cc2c1N)CCCC3 | 9.71% (active) | 33% | 46.1% | 75.7% | 60.5% | 27.7% | 57.2% | 10.9% | 40.3% | 27.1% | 35% | 52.6% | -16.1% (active) | 19.2% | 16.3% | 24.4% | 58.5% | 23.6% |
| CC(=O)Oc1ccccc1C(=O)N(Cc1ccc2c(Cl)cc(Cl)c(O)c2n1)c1ccccc1 | 39.7% | 36.1% | 34.9% | 77.2% | 36.2% | 64.5% | 42.8% | 40.9% | 76.5% | 8.97% (active) | 40.7% | 77.3% | 54.3% | 29.1% | 34.7% | 30.9% | 60.1% | 39.6% |
| CCOC(=O)c1c(C)c2c(n1Cc1ccccc1)CSc1cc(C#N)c(=O)[nH]c1-2 | 54.8% [100 µM] | 82.4% [100 µM] | 88% [100 µM] | 120% [100 µM] | 98.8% [100 µM] | 98.6% [100 µM] | 95.5% [100 µM] | 75.7% [100 µM] | 51.9% [100 µM] | 58.5% [100 µM] | 69.2% [100 µM] | 46% [100 µM] | 98.2% [100 µM] | 91.7% [100 µM] | 101% [100 µM] | 59.9% [100 µM] | 99.7% [100 µM] | 67.6% [100 µM] |
| CCOC(=O)C#Cc1c(CC(=O)OCC)nnn1[C@H]1O[C@@H](CO)[C@@H]2OC(C)(C)O[C@@H]21 | 6.89% (active) | 45% | 94.6% | 93.9% | 88.4% | 94.4% | 98.3% | 9.91% (active) | 101% | 102% | 38.2% | 87.3% | 87.2% | -19% (active) | 11.5% | 65.2% | 107% | 103% |
| CCCNNC(=O)c1ccc(CNC(=O)/C=C/c2ccccc2)cc1 | 30.8% [2.5 µM] | 18.9% [2.5 µM] | 20.7% [2.5 µM] | 18.1% [2.5 µM] | 63.2% [2.5 µM] | 8.72% [2.5 µM] (active) | 30.5% [2.5 µM] | 47.6% [2.5 µM] | 47.3% [2.5 µM] | 21% [2.5 µM] | 0.925% [2.5 µM] (active) | 77.2% [2.5 µM] | 31.8% [2.5 µM] | 22.9% [2.5 µM] | 30.6% [2.5 µM] | 1.27% [2.5 µM] (active) | 34.2% [2.5 µM] | 47.1% [2.5 µM] |
| CN(Cc1ccccc1)c1nc(Cl)c(C2CC(c3ccc(Cl)cc3)=NN2c2cc(Cl)cc(Cl)c2)s1 (stereo not given) | 109% | 81.4% | 106% | 113% | 97.6% | 92.9% | 102% | 109% | 116% | 102% | 84.9% | 101% | 103% | 98.8% | 79.8% | 88.6% | 90.9% | 103% |
| CC(=O)O[C@H]1C[C@@]2(C)[C@@H](C[C@@H](O)[C@H]3[C@@]4(C)CC[C@H](N5CCCC5)[C@@H](C)[C@@H]4CC[C@@]32C)/C1=C(\CCC=C(C)C)C(=O)O | 24% | 88.1% | 102% | 102% | 101% | 100% | 105% | 101% | 95.3% | 95.1% | 103% | 101% | 99.7% | 96.2% | 90.7% | 99.9% | 104% | 102% |
| COc1ccc(Cn2cc3c(c2)-c2oncc2CC3)cc1 | 40.7% | 48.9% | 83.2% | 83.9% | 89.8% | 67.1% | 49.6% | 108% | 70.9% | 33.7% | 51.6% | 64.3% | -40.8% (active) | 27.2% | 35.4% | 29.6% | 68.1% | 52.3% |
| COc1ccc2c(O)cc3c(c2c1)[C@H](CCl)CN3C(=O)c1cc2cc(NC(=O)CCN3CCOCC3)ccc2[se]1 | 52.5% | 79.7% | -98.1% (active) | -44.6% (active) | -25.4% (active) | -42% (active) | -60.1% (active) | -7.3% (active) | 5.52% (active) | -34.4% (active) | -21.4% (active) | -72.8% (active) | -67.5% (active) | -41.4% (active) | -48% (active) | -55.1% (active) | -88.3% (active) | -57.4% (active) |
| CCN(CC)CCCNC(=O)c1c2c(n3ccccc13)C(=O)c1ncccc1C2=O | -22.6% (active) | -23.8% (active) | -56.1% (active) | -8.93% (active) | -83.4% (active) | -41.4% (active) | -40.3% (active) | -39.5% (active) | 37.5% | 3.02% (active) | -64.4% (active) | -6.67% (active) | -58.7% (active) | -47% (active) | -52.9% (active) | -70.5% (active) | -72.5% (active) | -13.2% (active) |
| CCCCN(CCC#N)C(N)=O | 130% | 113% | 107% | 106% | 122% | 109% | 100% | 89.7% | 105% | 109% | 100% | 109% | 110% | 99.2% | 105% | 106% | 103% | 105% |
| Nc1nc(Nc2ccc([N+](=O)[O-])cc2O)nc(C(Cl)(Cl)Cl)n1 | 7.45% (active) | 51.1% | 81.6% | 105% | 55.2% | 95.4% | 88% | 55% | 84.3% | 48% | 73.6% | 66.8% | -36.6% (active) | 54.2% | 59.5% | 70.6% | 108% | 49.8% |
| CCN1C(=O)N(CC)C2C1NN=c1s/c(=C3\C(=O)N(C)c4ccccc43)c(=O)n12 (stereo not given) | 19.3% | 62.1% | 37.6% | 48.9% | 52% | 72.5% | 37.4% | -14.1% (active) | 14.2% | 9.37% (active) | 18.5% | 55.8% | -34.4% (active) | 28.3% | 24.9% | 8.97% (active) | 22.1% | 20.9% |
| COc1cc(-c2c(-c3ccccc3)c[nH]c2C(=O)NCCCO)c(OC)c2c1OCO2 | 93.9% | 99.7% | 100% | 99.5% | 107% | 96.4% | 107% | 111% | 92.9% | 106% | 90.9% | 106% | 104% | 102% | 110% | 106% | 110% | 125% |
| FC(F)(F)c1cccc(-c2nnn(Cc3cc(-c4cccc(Cl)c4)no3)n2)c1 | 96.2% | 102% | 101% | 101% | 116% | 98.8% | 104% | 114% | 107% | 108% | 108% | 97.7% | 105% | 106% | 99.1% | 96.7% | 103% | 102% |
| CCOC(=O)CC1CSC(N/N=C/c2ccc(O)cc2)=N1 (stereo not given) | 98.5% | 104% | 103% | 100% | 108% | 88.8% | 97.3% | 110% | 104% | 108% | 93.2% | 100% | 103% | 98.1% | 91% | 81.1% | 97.4% | 100% |
| CC(C)C(=O)Nc1ncc(C(=O)NCCN(Cc2ccccc2)C(=O)c2ccc(S(=O)(=O)Nc3ccccc3)cc2)s1 | 100% | 97.6% | 102% | 97.7% | 112% | 110% | 105% | 106% | 87.1% | 101% | 91.7% | 89.2% | 98.1% | 107% | 85.8% | 90.9% | 106% | 105% |
